# Data reported in the supplement of paper PMC8728848.
# Many of the other results were omitted from the sample, so the strongest signals are more common in it than they were.
# Columns and labels:
# Experiment in all cases: glycan array binding signal (z-score within array); higher = stronger binding
# Conditions in all cases: glycan notation: IUPAC condensed, linker removed
# [1] = target: GlcNAc(a1-4)Gal(b1-4)GlcNAc(b1-3)Gal(b1-4)GlcNAc
# Method in brief: (§1)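 Glycan array data were curated from 3228 arrays in the Consortium for Functional Glycomics database and kept only where the protein sequence was available. Glycan names were converted to IUPAC-condensed notation, and columns mapping to the same glycan were averaged. The binding signal is a within-array Z-score, averaged across arrays of the same protein sequence at different concentrations or buffers and across linkers. Negative Z-scores can be read as non-binding.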
# [2] = target: GlcNAc(a1-4)Gal(b1-4)GlcNAc(b1-3)Gal(b1-4)GlcNAc(b1-3)Gal(b1-4)GlcNAc
# Method in brief: as §1
# [3] = target: GlcNAc(b1-2)Man(a1-3)[GlcNAc(b1-2)Man(a1-6)]Man(b1-4)GlcNAc(b1-4)GlcNAc
# Method in brief: as §1
# [4] = target: GlcNAc(b1-3)Gal(b1-4)GlcNAc(b1-3)Gal(b1-4)GlcNAc(b1-2)[GlcNAc(b1-3)Gal(b1-4)GlcNAc(b1-3)Gal(b1-4)GlcNAc(b1-6)]Man(a1-6)[GlcNAc(b1-3)Gal(b1-4)GlcNAc(b1-3)Gal(b1-4)GlcNAc(b1-2)Man(a1-3)]Man(b1-4)GlcNAc(b1-4)[Fuc(a1-6)]GlcNAc
# Method in brief: as §1
# [5] = target: GlcNAc(b1-3)Gal(b1-4)GlcNAc(b1-6)[Gal(b1-3)]GalNAc
# Method in brief: as §1
# GlcNAc(b1-4)GlcNAc = target: GlcNAc(b1-4)GlcNAc
# Method in brief: as §1
# [6] = target: GlcNAc(b1-4)GlcNAc(b1-4)GlcNAc
# Method in brief: as §1
# [7] = target: GlcNAc(b1-4)GlcNAc(b1-4)GlcNAc(b1-4)GlcNAc(b1-4)GlcNAc
# Method in brief: as §1
# [8] = target: GlcNAc(b1-4)GlcNAc(b1-4)GlcNAc(b1-4)GlcNAc(b1-4)GlcNAc(b1-4)GlcNAc
# Method in brief: as §1
# [9] = target: Man(a1-2)Man(a1-3)[Man(a1-3)[Man(a1-6)]Man(a1-6)]Man(b1-4)GlcNAc(b1-4)GlcNAc
# Method in brief: as §1
# [10] = target: Neu5Ac(a2-3)Gal(b1-3)GlcNAc(b1-2)Man
# Method in brief: as §1
# [11] = target: Neu5Ac(a2-3)Gal(b1-3)GlcNAc6S
# Method in brief: as §1
# [12] = target: Neu5Ac(a2-3)Gal(b1-4)GlcNAc
# Method in brief: as §1
# [13] = target: Neu5Ac(a2-3)Gal(b1-4)[Fuc(a1-3)]GlcNAc
# Method in brief: as §1
# [14] = target: Neu5Ac(a2-3)Gal6S(b1-4)GlcNAc
# Method in brief: as §1
# [15] = target: Neu5Ac(a2-6)Gal(b1-4)GlcNAc(b1-2)Man(a1-6)[Gal(b1-4)GlcNAc(b1-2)Man(a1-3)]Man(b1-4)GlcNAc(b1-4)GlcNAc
# Method in brief: as §1
# [16] = target: Neu5Ac(a2-6)Gal(b1-4)GlcNAc(b1-3)Gal(b1-4)GlcNAc
# Method in brief: as §1
# [17] = target: Neu5Ac(a2-6)GlcNAc(b1-4)GlcNAc(b1-4)GlcNAc
# Method in brief: as §1
# [18] = target: Neu5Ac9Ac(a2-3)Gal(b1-4)GlcNAc
# Method in brief: as §1
binder,measurement,setting,value
"AAA (Anguilla anguilla), Q7SIC1 (protein) VIPEGYTQENVAVRGKATQSAQLRGEHAANSEASNAIDGNRDSNFYHGSCTHSSGQANPWWRVDLLQVYTITSVTITNRGDCCGERISGAEINIGQHLASNGVNNPECSVIGSMATGETKTFHCPAPMIGRYVVTYLPTSESLHLCEVEVNVDKPAAA",glycan array binding signal (z-score),[1],1.96
same,glycan array binding signal (z-score),[2],2.29
same,glycan array binding signal (z-score),[3],-0.274
same,glycan array binding signal (z-score),[4],0.944
same,glycan array binding signal (z-score),[5],-0.298
same,glycan array binding signal (z-score),GlcNAc(b1-4)GlcNAc,2.2
same,glycan array binding signal (z-score),[6],5.55
same,glycan array binding signal (z-score),[7],7.88
same,glycan array binding signal (z-score),[8],6.77
same,glycan array binding signal (z-score),[9],-0.106
same,glycan array binding signal (z-score),[10],-0.023
same,glycan array binding signal (z-score),[11],0.003
same,glycan array binding signal (z-score),[12],-0.086
same,glycan array binding signal (z-score),[13],-0.098
same,glycan array binding signal (z-score),[14],-0.179
same,glycan array binding signal (z-score),[15],-0.183
same,glycan array binding signal (z-score),[16],-0.202
same,glycan array binding signal (z-score),[17],2.46
same,glycan array binding signal (z-score),[18],-0.102
